Screening results from PubChem.
Most compounds without a hit are left out; they make up all but 3% or so of the library.
PAFAH2 inh: inhibitors of human PAFAH2; Q99487; inhibition, % at 3.39 µM; 340,000 tested, 0.99% active; AID 492956; recombinant PAFAH2, FP-rhodamine activity probe, fluorescence polarization;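 active = inhibition above the mean over all tested compounds plus 3 SD, cut at about 30% in these data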;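 note: inhibitors block probe labeling of enzyme so polarization drops; 0% = enzyme with DMSO and 100% = wells lacking PAFAH2 protein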
PAFAH1B2 FP inh: blocks human PAF acetylhydrolase 1b catalytic subunit 2. P68402. recombinant PAFAH1B2, FP-rhodamine activity probe, fluorescence polarization. inhibition, % at 3.39 µM. 340,000 tested, 1.2% active. AID 492953;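 active = inhibition above the mean of all tested compounds plus 3 SD, cut at about 24% in these data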;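 note: 0% = enzyme with DMSO and 100% = wells lacking PAFAH1B2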
PAFAH1B3 inh: inhibitors of human PAFAH1B3; Q15102; recombinant PAFAH1B3, FP-rhodamine probe, fluorescence polarization; inhibition, % at 3.39 µM; 340,000 tested, 0.28% active;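 active = inhibition above the screen-wide average of all tested compounds plus 3 SD, cut at about 25% in these data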;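 note: 0% = enzyme with DMSO only and 100% = wells lacking PAFAH1B3 protein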
pPAFAH inh: inhibitors of human plasma PAF acetylhydrolase (pPAFAH); Q13093; recombinant pPAFAH, FP-rhodamine probe fluorescence polarization; inhibition, % at 3.39 µM; 330,000 tested, 1.5% active; AID 463082;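 active = inhibition above the mean inhibition across the screen plus 3 SD, cut at about 25% in these data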;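 note: inhibitors block binding of the rhodamine activity-based probe so polarization drops; 0% = enzyme with DMSO and 100% = wells lacking pPAFAH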
PP5 primary: PP5 (human) phosphatase inhibition | purified PP5c, OMFP substrate fluorescence | AID 1987 | inhibition, % at 6.7 µM | P53041 | 320,000 tested, 0.18% active;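 active = inhibition above the campaign's mean inhibition across all tested compounds plus 3 SD, cut at about 9.5% in these data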;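 note: 0% = DMSO only and 100% = 100 µM cantharidin control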
Target sequence (P53041 whole entry, looked up): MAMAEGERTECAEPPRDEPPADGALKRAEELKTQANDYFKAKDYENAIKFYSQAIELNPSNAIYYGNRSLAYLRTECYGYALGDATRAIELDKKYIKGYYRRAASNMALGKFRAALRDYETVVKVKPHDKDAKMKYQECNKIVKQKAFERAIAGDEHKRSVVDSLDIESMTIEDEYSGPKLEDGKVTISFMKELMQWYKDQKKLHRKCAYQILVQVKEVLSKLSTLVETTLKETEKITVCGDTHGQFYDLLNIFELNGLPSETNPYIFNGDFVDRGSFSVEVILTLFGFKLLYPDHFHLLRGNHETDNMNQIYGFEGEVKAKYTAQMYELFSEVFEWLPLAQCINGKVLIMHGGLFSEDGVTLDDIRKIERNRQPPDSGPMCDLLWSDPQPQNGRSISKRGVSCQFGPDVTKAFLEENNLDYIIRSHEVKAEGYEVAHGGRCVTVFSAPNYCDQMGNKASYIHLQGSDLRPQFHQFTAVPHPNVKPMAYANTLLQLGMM
CTSL1 counter: blocks F. hepatica cathepsin L1 in PFM18AAP counter-screen; 300,000 tested, 0.49% active; AID 1906; inhibition, % at 5.96 µM; recombinant F. hepatica cathepsin L1, Z-Leu-Arg-MCA fluorescence;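 active = inhibition above the mean of all tested compounds plus 3 SD, set per screening campaign, cut at about 17% in these data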;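 note: 0% = plate median of test compound wells and 100% = 1 µM Z-Phe-Ala-diazomethylketone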
* hit, by the source's call.

How did COC(CNC(=O)c1ccc2c(c1)ncn2-c1ccc(F)c(F)c1)OC do in these assays?
PAFAH2 inh: -1; PAFAH1B2 FP inh: 3; PAFAH1B3 inh: -7; pPAFAH inh: 3; PP5 primary: 2; CTSL1 counter: 18*

How did Cc1ccc(-c2[nH]c3cc(C(=O)NCCCn4ccnc4)ccc3c(=O)c2O)cc1 do in these assays?
PAFAH2 inh: 20; PAFAH1B2 FP inh: 14; PAFAH1B3 inh: 15; pPAFAH inh: 15; PP5 primary: 1; CTSL1 counter: 2

Results for O=C(COC(=O)C1CCN(c2ccc(C(F)(F)F)cn2)CC1)c1ccc(F)cc1 ?
PAFAH2 inh: 2; PAFAH1B2 FP inh: 2; PAFAH1B3 inh: -2; pPAFAH inh: -2; PP5 primary: 3; CTSL1 counter: 18*

Results for Cc1ccccc1Nc1nnc(SCC(=O)c2c(N)n(C3CC3)c(=O)[nH]c2=O)s1 ?
PAFAH2 inh: 4; PAFAH1B2 FP inh: 3; PAFAH1B3 inh: 9

What do the screens show for `Cc1c(C=O)c(Cl)n(C)c(=O)c1C#N`?
PAFAH2 inh: 0; PAFAH1B2 FP inh: 1; PAFAH1B3 inh: -2; pPAFAH inh: 11; PP5 primary: 6; CTSL1 counter: 67*

Results for Cc1ccc(/C=C2\C(=N)N3N=C(CC(=O)N4CCOCC4)SC3=NC2=O)o1 ?
PAFAH2 inh: 11; PAFAH1B2 FP inh: 0; PAFAH1B3 inh: 12; pPAFAH inh: 11; PP5 primary: -2; CTSL1 counter: 3

What do the screens show for `CCN(Cc1ccccc1)Cc1c(C)[nH]c2c(C)c(C)ccc2c1=O`?
PAFAH2 inh: 6; PAFAH1B2 FP inh: 4; PAFAH1B3 inh: 8; pPAFAH inh: 4; PP5 primary: -1; CTSL1 counter: 48*

What do the screens show for `C/C(=C1\SC(N2CCOCC2)=NC1=O)c1ccccc1`?
PAFAH2 inh: 5; PAFAH1B2 FP inh: 5; PAFAH1B3 inh: 4; pPAFAH inh: 3; PP5 primary: 2; CTSL1 counter: -1

How did COc1cc(NC(=O)c2cc(OC)c(OC)c(OC)c2)c2ncccc2c1 do in these assays?
PAFAH2 inh: -2; PAFAH1B2 FP inh: 27*; PAFAH1B3 inh: 10

How did Cc1cccc(CN2CCC(Oc3ccc(C(=O)N4CCCCC4)cc3)CC2)c1 do in these assays?
PAFAH2 inh: 2; PAFAH1B2 FP inh: 7; PAFAH1B3 inh: 8; pPAFAH inh: -2; PP5 primary: -1; CTSL1 counter: -4

What do the screens show for `Nc1c(C(=O)NCC2CCCO2)sc2nc3c(c(-c4ccco4)c12)CC/C3=C\c1ccco1` (configuration not stated)?
PAFAH2 inh: 54*; PAFAH1B2 FP inh: 24*; PAFAH1B3 inh: 39*

Results for O=C(O)c1cccc(S(=O)(=O)N(Cc2ccccc2)c2ccccc2)c1 ?
PAFAH2 inh: 7; PAFAH1B2 FP inh: 26*; PAFAH1B3 inh: 3; pPAFAH inh: -1; PP5 primary: 0; CTSL1 counter: -2

Results for O=C1c2cc(O)cc(O)c2C(=O)c2c1cc(O)c([C@@H](CO)CCO)c2O ?
PAFAH2 inh: 18; PAFAH1B2 FP inh: 19; PAFAH1B3 inh: 17; pPAFAH inh: 31*; PP5 primary: 4; CTSL1 counter: 2

How did CCN(CC)CCN(C(=O)c1ccc(S(=O)(=O)N(CC)c2ccccc2)cc1)c1nc2c(OC)ccc(OC)c2s1 do in these assays?
PAFAH2 inh: -3; PAFAH1B2 FP inh: 31*; PAFAH1B3 inh: -5; pPAFAH inh: 4; PP5 primary: 1; CTSL1 counter: 1

Results for O=C(NC(Nc1nc2ccc([N+](=O)[O-])cc2s1)(C(F)(F)F)C(F)(F)F)c1ccccc1Cl ?
PAFAH2 inh: 2; PAFAH1B2 FP inh: -5; PAFAH1B3 inh: -3; pPAFAH inh: 33*; PP5 primary: 6; CTSL1 counter: 3

Results for CCOc1ccc(-c2c(C(=O)N/N=C/C3CC=CCC3)nnn2-c2nonc2N)cc1 (configuration not stated) ?
PAFAH2 inh: 0; PAFAH1B2 FP inh: 0; PAFAH1B3 inh: 1; pPAFAH inh: 3; PP5 primary: 0; CTSL1 counter: -8

How did O=C(CCSc1ccc(Cl)cc1)NC1CCCC1 do in these assays?
PAFAH2 inh: -2; PAFAH1B2 FP inh: 26*; PAFAH1B3 inh: 10; pPAFAH inh: 5; PP5 primary: 1; CTSL1 counter: -2

What do the screens show for `O=C1Nc2ccc(C(F)(F)F)cc2N2CCCC12` (configuration not stated)?
pPAFAH inh: 4; PP5 primary: 6; CTSL1 counter: 13

Results for CCCCC[C@@H]1C=C(C(=O)O)[C@H](c2ccc(Cl)c(Cl)c2)N1S(=O)(=O)c1ccc(C)cc1 ?
PAFAH2 inh: 8; PAFAH1B2 FP inh: 29*; PAFAH1B3 inh: -3; pPAFAH inh: 1

Results for O=C(COc1ccc(Br)cc1)NCCNC(=O)c1ccccn1 ?
PAFAH2 inh: 1; PAFAH1B2 FP inh: 8; PAFAH1B3 inh: 12; pPAFAH inh: 2; PP5 primary: -1; CTSL1 counter: 3

What do the screens show for `Cc1ccc(CNC(=O)c2ccc3c(=O)c(O)c(-c4ccc(C)cc4)[nH]c3c2)cc1`?
PAFAH2 inh: -22; PAFAH1B2 FP inh: 8; PAFAH1B3 inh: 11; pPAFAH inh: 27*; PP5 primary: 2; CTSL1 counter: 1

Results for CC(C)NC[C@H](O)COc1cccc2[nH]ccc12 ?
PAFAH2 inh: 7; PAFAH1B2 FP inh: -3; PAFAH1B3 inh: -7; pPAFAH inh: 3; PP5 primary: 1; CTSL1 counter: 86*

How did O=C(CCC1CCCCC1)NCCS(=O)(=O)N1CCN(c2ccc(F)cc2)CC1 do in these assays?
PAFAH2 inh: 5; PAFAH1B2 FP inh: 10; PAFAH1B3 inh: 3; pPAFAH inh: 3; PP5 primary: 0; CTSL1 counter: 0

Results for CN1C(=O)/C(=C/c2cccc(Cl)c2)Sc2ccc(C(=O)N3CCOCC3)cc21 ?
PAFAH2 inh: 3; PAFAH1B2 FP inh: 6; PAFAH1B3 inh: -4; pPAFAH inh: 28*; PP5 primary: 3; CTSL1 counter: 3

How did CCOc1ccc(C(C)NC(=O)c2ccc3c(c2)NC(=O)C(C)S3)cc1OCC (configuration not stated) do in these assays?
PAFAH2 inh: -4; PAFAH1B2 FP inh: 2; PAFAH1B3 inh: 2; pPAFAH inh: 1; PP5 primary: 1

What do the screens show for `Cc1ccc(CCNC(=O)C2CCCN(S(=O)(=O)c3c(C)noc3C)C2)cc1` (configuration not stated)?
PAFAH2 inh: 6; PAFAH1B2 FP inh: 27*; PAFAH1B3 inh: 4; pPAFAH inh: 8; PP5 primary: 1; CTSL1 counter: 0

How did O=C(COC(=O)c1nc(Cl)ccc1Cl)Nc1ncc(Cl)cc1Cl do in these assays?
PAFAH2 inh: 52*; PAFAH1B2 FP inh: 61*; PAFAH1B3 inh: 51*; pPAFAH inh: 4; PP5 primary: -1; CTSL1 counter: -9

What do the screens show for `CC(=O)Nc1ccc(S(=O)(=O)Nc2nc3ccccc3nc2Nc2ccc(O)c(C(=O)O)c2)cc1`?
PAFAH2 inh: 22; PAFAH1B2 FP inh: 8; PAFAH1B3 inh: 18; pPAFAH inh: 14; PP5 primary: 1; CTSL1 counter: 4
